What all share (assay): NCI-60 one-dose screen, 48 h (100 = growth as untreated, 0 = no growth, -100 = all killed)
Holding throughout (details): 10 µM unless noted

Assay [1] has as its system NCI-H23 lung.
In assay [2] the test system is NCI-H226 lung.
For assay [3], the system named is NCI-H322M lung.
In assay [4] the test system is HOP-62 NSCLC.
The test system of assay [5] is NCI-H460 lung.
The test system of assay [6] is HOP-92 NSCLC.
For assay [7], the system named is NCI-H522 lung.
Assay [8] deals with A549/ATCC NSCLC.
Assay [9] deals with 786-0 renal.
Assay [10] concerns COLO 205 colon.

This is part of a sample that, as a whole, favours compounds with a hit. Of some 83,000 tested, about 20% had one in any assay.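 Step 1: grow cells in 96-well plates. Step 2: add test compound at a single concentration. Step 3: incubate 48 h. Step 4: record percent growth.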 Values without a mark were called inactive. Activity calls are given as the source filed them. How the source made its calls: active means growth percent below 10; inactive means the rest.

As to `COc1ccc2c(c1)CC/C(=C\c1cncc(Br)c1)C2=O`, the growth in assay [1] was 92.7%; in [2], 111%; in assay [3], 106%; in assay [4], 90%; in [5], 103%; in [6], 84.4%. For the same compound, the growth was 55.7% in [7], 95.3% in [8], 92.7% in assay [9] and 106% in assay [10].

Take `CCC#CC[C@H](O)C/C=C1/C(=O)C=C[C@@H]1C/C=C\CCCC(=O)OC`: the growth was -13.4% (active) in assay [1]; -62.8% (active) in assay [2]; 48.1% in assay [3]; -8.26% (active) in assay [4]; -34.6% (active) in assay [5]; 35.8% in assay [6]. Also, the growth in assay [7] was -90.1% (active); in assay [8], 32.6%; in assay [9], -28.3% (active); in assay [10] it was -23% (active).

On to `O=C1NC(=Nc2ccc(O)cc2)S/C1=C\c1cccc(Cl)c1`, for which the growth in assay [1] is 88.2%; in [2], 102%; in assay [3], 83.7%; in assay [4] it was 76.1%; in [5] it was 86.3%; in assay [6] it was 72.5%. The growth in [7] is 76.3%; in [8], 54.9%; in assay [9], 67.1%; in [10], 102%.

For `CC1CCNC(C)C1` (stereo not given), the growth is 104% in [1]; 95.7% in [2]; 109% in [3]; 104% in assay [4]; 105% in assay [5]; 76.3% in assay [6]. Also, the growth was 103% in assay [7], 112% in assay [8], 106% in [9] and 105% in [10].

For the compound `O=C1C=C(OCC=C(Cl)Cl)C(=O)c2ccccc21`, the growth was 57.4% in [1]; 97.3% in assay [2]; 101% in assay [3]; 87.2% in assay [4]; 99.9% in assay [5]; 73.7% in assay [6]. For the same compound, the growth in assay [7] was 51.8%; in assay [8] it was 91.3%; in assay [9] it was 94.9%; in assay [10], 137%.

Take `OCCN1CCN(c2nc(Nc3ccc(-c4nc5ccccc5[nH]4)cc3)c3cn[nH]c3n2)CC1`: the growth is -75.6% (active) in [1]; 106% in assay [2]; -89.8% (active) in assay [3]; -93.2% (active) in [4]; -85.4% (active) in assay [5]; -83.4% (active) in assay [6]. In addition, the growth in assay [7] is -85.6% (active); in [8], -91.9% (active); in assay [9], -88.5% (active); in [10], -81.4% (active).

For `Cn1nc(N)c2cc([C@@H]3Nc4ccc5[nH]ncc5c4[C@H]4C5CCC(C5)[C@@H]34)ccc21` (stereo not given in full), the growth is 26.9% in [1]; 30.6% in assay [2]; 48.9% in assay [3]; 46.9% in [4]; 2.68% (active) in assay [5]; 105% in [6]. Also, the growth in assay [7] was 17.9%; in assay [8] it was 28.5%; in assay [9], 34.7%; in assay [10] it was 2.47% (active).

As for `O=C(O)COc1ccc(Cl)cc1C1CCCCC1`, the growth in [1] is 102%; in assay [2], 92.8%; in assay [3], 101%; in assay [4], 106%; in assay [5], 96.3%; in assay [6], 111%. In addition, the growth in assay [7] is 99%; in assay [8], 93.2%; in assay [9], 106%; in assay [10] it was 119%.

As for `COc1cc(CNc2oc(-c3ccccc3)c(-c3ccccc3)c2C#N)cc(CN2CCN(C)CC2)c1O`, the growth in [1] was 73.1%; in assay [2], 88%; in assay [3], 89.2%; in assay [4], 79.2%; in assay [5] it was 33.4%; in [6] it was 43.9%. Further, the growth in assay [7] was 71.5%; in assay [8], 56.8%; in [9] it was 67.2%; in assay [10], 54.3%.

`O=C(CN(C(=O)Cn1c(=O)n2nnnc2c2ccccc21)c1ccccc1C(F)(F)F)Nc1ccc(C(F)(F)F)cc1`: the growth in assay [1] was 103%; in assay [2], 104%; in assay [3] it was 107%; in assay [4], 107%; in [5] it was 105%; in [6], 92.8%. In addition, the growth in assay [7] was 98%; in assay [8], 104%; in [9], 103%; in [10] it was 112%.

Turning to `Clc1ccc2nc3nc4ccc[nH]c4cc3c2c1`, the growth in [1] is 73.7%; in [2] it was 83.8%; in assay [3], 65.1%; in assay [4] it was 89.7%; in assay [5], 54.4%; in assay [6], 105%. Besides, the growth in assay [7] is 81.1%; in assay [8] it was 79.2%; in [9] it was 105%; in assay [10], 98.9%.

For the compound `Cc1[nH]c(-c2ccc3cc[nH]c3c2)c2c1C(=O)CCCC2`, the growth in assay [1] is 49.3%; in assay [2], 52.4%; in [3] it was 50.4%; in assay [4] it was 32.3%; in assay [5], 66.8%; in assay [6], 37.1%. For the same compound, the growth in [7] was 37%; in [8] it was 51.9%; in [9], 50.5%; in assay [10], 40.6%.
